POLB inh: DNA polymerase beta (human) inhibition; 1.3% of 340,000 active; Pol beta primer extension/strand displacement, fluorescence kinetic; Potency, µM (top dose mostly 114 µM), for the others: at the top dose activity change, negative = inhibition, usual class: inhibitors; further: potency means the concentration at half of the fitted maximal effect; on the % scale 0 is the no-effect control and ±100 the full control effect
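Human Pol beta at 10 nM; strand-displacement substrate 50 nM final. Compound exposure 15 min at room temperature before start, reaction 10 min at room temperature.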
PI5P4Ka inh: inhibitors of human PI5P4K alpha; PI5P4Kalpha enzyme, ADP-Glo luminescence, 60 min; stronger effect = lower value; max response, %; 1.2% of 330,000 active; active means max response of -50% or lower; inconclusive means between -30% and -50%; inactive means -30% or higher; further: value at the top dose of about 77 µM; on the % scale 0 is the no-effect control and ±100 the full control effect
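Human PI5P4Kalpha with substrate in 0.038 M HEPES pH 7.4, 0.28 mM EGTA, 0.1% CHAPS, 5% DMSO; reaction started with 5 microM ATP (final), 60 min at room temperature. ADP formed read by ADP-Glo luminescence.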
Pol eta inh-1: inhibitors of human DNA polymerase eta | recombinant Pol eta, fluorescent DNA replication assay | Potency, µM (top dose mostly 114 µM), inactives show at the top dose activity change, negative = inhibition, hits mostly inhibitors | 1.2% of 390,000 active | AID 588591; further: potency means the concentration at half of the fitted maximal effect; on the % scale 0 is the no-effect control and ±100 the full control effect
Target sequence (Q9Y253 whole entry, looked up): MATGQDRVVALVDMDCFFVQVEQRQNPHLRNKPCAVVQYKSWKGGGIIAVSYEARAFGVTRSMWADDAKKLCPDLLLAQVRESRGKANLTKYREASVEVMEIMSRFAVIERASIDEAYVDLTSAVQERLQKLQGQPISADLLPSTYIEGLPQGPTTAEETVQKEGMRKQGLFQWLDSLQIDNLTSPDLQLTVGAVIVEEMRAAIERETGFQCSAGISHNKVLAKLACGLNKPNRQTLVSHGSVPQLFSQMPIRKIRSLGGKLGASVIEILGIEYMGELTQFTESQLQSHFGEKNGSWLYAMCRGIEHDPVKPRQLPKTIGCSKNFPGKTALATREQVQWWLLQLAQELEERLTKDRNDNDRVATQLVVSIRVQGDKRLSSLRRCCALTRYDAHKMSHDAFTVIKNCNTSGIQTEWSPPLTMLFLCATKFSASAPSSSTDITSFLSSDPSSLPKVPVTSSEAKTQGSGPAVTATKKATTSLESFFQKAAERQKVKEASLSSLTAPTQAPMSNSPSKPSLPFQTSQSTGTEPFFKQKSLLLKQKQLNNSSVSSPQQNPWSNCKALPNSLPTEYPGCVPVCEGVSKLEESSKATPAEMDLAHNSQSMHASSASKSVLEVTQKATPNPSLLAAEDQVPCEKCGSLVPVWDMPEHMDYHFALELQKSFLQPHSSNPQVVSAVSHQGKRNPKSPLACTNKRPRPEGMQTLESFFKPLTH
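Fluorescent replication assay: 50 nM final substrate added after a 15 min room-temperature compound preincubation with 10 nM enzyme. Signal taken at 0 min and again at 10 min.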
Pol kappa inh-1: DNA polymerase kappa (human) inhibition; Q9UBT6; purified Pol kappa, fluorescent DNA synthesis assay, 10 min; Potency, µM (series often up to 107 µM), inactives show top-dose activity, negative = inhibition, hits mostly inhibitors; 0.53% of 400,000 active; further: potency means the concentration at half of the fitted maximal effect; on the % scale 0 is the no-effect control and ±100 the full control effect
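50 nM final substrate added after 15 min RT preincubation of 10 nM Pol kappa with compound; fluorescence read at 0 and 10 min.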
WRN helicase inh: inhibitors of human WRN helicase | 0.46% of 360,000 active | Potency, µM (top dose mostly 114 µM), inactives show at the highest dose activity change, negative = inhibition, most hits filed as inhibitors | WRN helicase unwinding, fluorescent forked duplex, kinetic | Q14191; further: potency means the concentration at half of the fitted maximal effect; on the % scale 0 is the no-effect control and ±100 the full control effect; nearly all actives have a fitted effect of over 55% in size
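Fluorescence dequenching readout, ex 525 nm/em 598 nm, kinetic mode: forked duplex DNA (100 nM final) with adjacent fluorophore and quencher unwound by WRN (20 nM final) with 2 mM ATP. Compound preincubation 15 min, room temperature.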
POLI inh: DNA polymerase iota (human) inhibition; Q9UNA4; Pol iota fluorescent replication assay, 10 min; Potency, µM (series often up to 115 µM), for inactives: at the top dose activity, negative = inhibition, usual class: inhibitors; 1% of 390,000 active; AID 588590; further: potency means the concentration at half of the fitted maximal effect
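Fluorescent replication assay read twice, at 0 min and 10 min after adding 50 nM (final) substrate. Enzyme (10 nM) and compounds were first incubated 15 min at room temperature; enzyme-free buffer wells were negative controls.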
Pol kappa inh-2: confirmation of human DNA polymerase kappa inhibitors. shares compounds with Pol eta inh-1. purified Pol-kappa, fluorescent strand-displacement substrate. Potency, µM, usual class: inhibitors. 76% of 920 active. AID 720501; further: potency means the concentration at half of the fitted maximal effect
Pol eta inh-2: confirmation of human DNA polymerase eta inhibitors; shares compounds with Pol eta inh-1; Pol eta primer extension, TAMRA/BHQ fluorescence, 10 min; Potency, µM, usual class: inhibitors; AID 720502; 64% of 2,600 active; further: potency means the concentration at half of the fitted maximal effect
* hit, by the source's call; ? = inconclusive; / = no result given; [ ] = another dose, or the depositor's remark. A selection: hits, their analogues and other compounds. The true share with any hit is near 2.8%. Unless noted, the call rests on the fitted dose curve; in most records, active means well fitted curve in the direction sought with a large enough effect; inconclusive means small, poorly fitted or top-dose-only effect, or another doubt; inactive means no such curve, though single readings can be large; an effect the other way counts as inactive or inconclusive.

SMILES	POLB inh	PI5P4Ka inh	Pol eta inh-1	Pol kappa inh-1	WRN helicase inh	POLI inh	Pol eta inh-2	others
Cc1cc(C2C(C#N)=C(N)OC3=C2C(=O)CCC3)c(C)s1 (stereo not given)	22%	-13	12%	-4%	-1%	9%	/
COc1cc(N=C2C(=O)N3c4c(cccc42)C(C)=CC3(C)C)cc(OC)c1	12%	7	?	-4%	-22%	-13%	/
Cc1cc(OC(C)C(=O)NC(Cc2c[nH]c3ccc(O)cc23)C(=O)O)c2c(C)c(C)c(=O)oc2c1 (stereo not given)	?	-5	?	-25%	-8%[11.6 µM]	?	?
CCOc1ccc(C(=O)NC(=S)Nc2ccccn2)cc1[N+](=O)[O-]	9%	-7	-4%	-11%	-5%	-2%	/
CCOC(=O)c1cc(-c2ccccc2)n(CC(=O)Nc2ccc(OC)cc2OC)c1C	1%	/	-4%	-2%[60.1 µM]	/	-10%	/
CC(=O)C(=Cc1ccc(C(=O)O)cc1)C(C)=O	?	-6	40µM*	?	-3%	?	?
CCN=c1scc(C)n1/N=C/c1ccc(O)c(O)c1O	10µM*	-51*	6.3µM*	22µM*	22µM*	8.9µM*	67*
Cc1[nH]c2c(C)cccc2c1CC(=O)O	27%	8	-16%	-11%	-10%	72%	/
COc1cccc(CNC(=O)c2ccc3c(c2)nc2n3CCC(C)C2)c1 (stereo not given)	0%	/	-18%	-9%[60.1 µM]	/	-1%	/
Cc1noc(C)c1COc1ccc(C(=O)OCC(=O)N2c3ccccc3NC(=O)C2(C)C)cc1	22µM*	?	7.1µM*	?	-29%	?	/	Pol kappa inh-2=34*
COc1ccc(-c2onc(C)c2C)cc1S(=O)(=O)N(C)Cc1ccco1	1%	/	-21%	-3%	/	5%	/
Cc1c(Cl)cnc(NC(=O)COC(=O)c2ccc([N+](=O)[O-])s2)c1Cl	28µM*	-79*	18µM*	-44%	?	25µM*	85*
CCOc1ccccc1NC(=O)CCNS(=O)(=O)c1ccc2c(c1)CCN2C(=O)C1CC1	-22%	/	-2%	-11%[60.1 µM]	/	1%	/
Cc1cccc(NC(=O)CSc2nc(C3CCCC3)nc3c2c(=O)n(C)c(=O)n3C)c1C	5%	/	/	-11%[60.1 µM]	/	0%	/
O=c1[nH]c(/C=C\c2cccnc2)c([N+](=O)[O-])c(=O)[nH]1	-8%	?	-5%	-2%	-22%	22%	/
O=C(Cn1c(=O)oc2cc(S(=O)(=O)N3CCCCCC3)ccc21)NCc1ccccc1Cl	9%	/	4%	-9%[60.1 µM]	/	-19%	/
Cc1cc(O)c(CN(C)C)c2c1C(=O)/C(=C/c1ccco1)O2	-7%	-23	11µM*	-94%	-10%[11.6 µM]	?	54*	Pol kappa inh-2=34*
O=C(O)CCc1ccc(S(=O)(=O)Nc2cc(C(F)(F)F)ccc2N2CCCC2)cc1	/	?	22µM*	?	?	25µM*	60*	Pol kappa inh-2=?
COc1cccc([C@H]2Nc3ccc(S(=O)(=O)Nc4cc(C)ccc4C)cc3[C@H]3C=CC[C@H]32)c1	11%	/	-18%	-15%	/	18%	/
CCOc1ccccc1C(=O)Nc1nc2c(s1)CC(C)CC2 (stereo not given)	-2%	/	3%	0%	/	0%	/
CCOC(=O)c1c(C)c(-c2ccccc2)n(CC(=O)NCCc2ccc(C)cc2)c1C	4%	/	-16%	10%	/	18%	/
CC(=O)c1c(C)oc2ccc(N(C(=O)Oc3ccccc3)S(=O)(=O)c3ccc(C(C)(C)C)cc3)cc12	-19%	/	-6%	-11%	/	-24%	/
CC#CCCCC(=O)Nc1cccc(C(=O)O)c1	4%	-5	14µM*	?	-15%[57.1 µM]	?	?
O=C(CSc1oc(-c2ccco2)nc1S(=O)(=O)c1ccc(Br)cc1)c1ccccc1	-7%	/	-6%	-29%	/	-11%	/
CCOC(=O)c1[nH]c2ccccc2c1NC(=O)c1ccccc1OC	11%	/	-8%	-7%	/	-17%	/
SMILES	POLB inh	PI5P4Ka inh	Pol eta inh-1	Pol kappa inh-1	WRN helicase inh	POLI inh	Pol eta inh-2	others
Cc1cccc(NC(=O)Nc2nnc(N(C)Cc3ccccc3)s2)c1	2%	/	-7%	-28%	/	?	/
CCOc1ccc(NC(=O)Cn2nnc(C(=O)NCCc3ccccc3)c2N)cc1	?	/	?	?	/	?	/	Pol kappa inh-2=?
Cc1nc(SCC(=O)O)c(C#N)c2c1CCCC2	8.9µM*	?	7.9µM*	?	45µM*	25µM*	24*
Cc1ccc(S(=O)(=O)CCC(=O)Nc2sccc2C#N)cc1	/	2	-18%	-3%	-6%	22%	/
Cc1cc2nc(-c3ccc(SCc4ccc(C(=O)O)cc4)nc3)[nH]c2cc1C	22µM*	-64*	28µM*	-18%	?	?	38*
Cn1cc(C(=O)O)c(=O)c2cc(S(=O)(=O)N3CCOCC3)ccc21	6%	/	-7%	-5%[60.1 µM]	/	?	/
C=CC1=C(C(=O)O)N2C(=O)[C@@H](NC(=O)/C(=N\O)c3csc(N)n3)[C@H]2SC1 (stereo in doubt)	/	?	?	?	-17%	?	?
C/C(=N\Nc1ccc(C(=O)O)cc1)c1ccc(Br)cc1	20µM*	-3	13µM*	?	-14%	40µM*	27*
CC1Cc2cc(S(=O)(=O)CCC(=O)Nc3cccc(F)c3)ccc2N1C(=O)C1CC1 (stereo not given)	1%	/	-11%	-18%	/	20%	/
COC(=O)c1ccc(C)c(NC(=O)CSc2sc3c(O)cc(=O)[nH]c3c2C#N)c1	35µM*	-64*	10µM*	22µM*	?	13µM*	?	Pol kappa inh-2=?
O=Cc1ccc(-c2cccc(C(=O)O)c2)o1	?	-20	10µM*	?	-5%[11.6 µM]	?	48*
CC1(C)CC[C@]2(C(=O)O)CC[C@]3(C)C(=CC[C@@H]4[C@@]5(C)CC[C@H](O[C@@H]6O[C@H](C(=O)O)[C@@H](O)[C@H](O[C@@H]7OC[C@H](O)[C@H](O)[C@H]7O)[C@H]6O)C(C)(C)[C@@H]5CC[C@]43C)[C@@H]2C1	/	-65*	50µM*	?	-6%[11.6 µM]	?	/	Pol kappa inh-2=?
Cc1ccc2cc(/C=N/NC(=O)c3ccccc3O)c(Cl)nc2c1	3%[57.1 µM]	-19	16µM*	-9%	50µM*	7%	?
NC(=O)c1ccc(-n2nnnc2SCC(=O)c2ccc(O)c(O)c2)cc1	10µM*	?	10µM*	25µM*	35µM*	14µM*	43*
Cc1[nH]n(-c2ncc(-c3ccccc3)s2)c(=O)c1C(c1ccc(Cl)cc1)C(C#N)C#N (stereo not given)	32µM*	?	28µM*	?	?	?	?
